Reference: PubChem BioAssay AID1117319 (Southern Research Institute, 2015)
Where “and” joins values, the source holds several entries; their conditions need not be identical. Equal entries are not always repeated. Out of some 260,000 compounds screened, about 1,500 (0.58%) were called active. About 5% were inconclusive and are not listed.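 Rule for the calls: active = inhibition above a set limit at one or more doses, reproduced on every date tested; inconclusive = results disagree between test dates, or hit never tested in dose response; inactive = the rest.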 Only a sample is shown. Measured potencies and affinities stand elsewhere.

molecular target: Virion infectivity factor (Human immunodeficiency virus type 1 group M subtype B (isolate BH10)) + Virion infectivity factor (Human immunodeficiency virus type 1 group M subtype B (isolate BRU/LAI)) + Virion infectivity factor (Human immunodeficiency virus type 1 group M subtype B (isolate PCV12)) + Virion infectivity factor (Human immunodeficiency virus type 1 group M subtype B (isolate HXB2)) + DNA dC->dU-editing enzyme APOBEC-3G (Homo sapiens) (UniProt P69720+P69721+P69722+P69723+Q9HC16); test: inhibitors of Vif binding to APOBEC3G peptide, primary screen, biochemical, TR-FRET, GST-Vif 1-94, biotin-A3G peptide, dose response retest (AID 1117319); settings: active compounds read high;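 note: Vif residues 1-94 fused to GST binding biotinylated APOBEC3G peptide 110-148; 0% = full assay without inhibitor and 100% = GST in place of GST-Vif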

inhibition, inactive:
CO[C@H]1C=CO[C@@]2(C)Oc3c(C)c(O)c4c(O)c(c(C=NN5CCN(C6CCCC6)CC5)c(O)c4c3C2=O)NC(=O)C(C)=CC=C[C@H](C)[C@H](O)[C@@H](C)[C@@H](O)[C@@H](C)[C@H](OC(C)=O)[C@@H]1C -8.62%
COC1C=COC2(C)Oc3c(C)c(O)c4c(O)c(c(CN5CCN(C)CC5)c(O)c4c3C2=O)NC(=O)C(C)=CC=CC(C)C(O)C(C)C(O)C(C)C(OC(C)=O)C1C (stereo not drawn) 13.7%
CCCn1c2ccc(C)cc2c2nnc(SCCN3CCOCC3)nc21 -4.1%
CC(C)N1CCC(=O)NC1=O 3.79%
Cc1ccc(SCC2=NNC(=O)C2)cc1 74.7%
O=C1CC(CSc2ccc(Cl)cc2)=NN1 -2.88%
COc1ccc(CCNC(=O)c2ccc(NS(=O)(=O)c3c(C)noc3C)cc2)cc1OC -8.32%
COc1cccc(C(=O)N[C@@H](CCSC)c2nc3ccccc3[nH]2)c1 5.58%
Cc1ccc(C2C3CSCC=C3C(C#N)=C(N)C2(C#N)C#N)cc1 (stereo not drawn) 8.68%
N#CC1=C(N)C(C#N)(C#N)C(c2cccnc2)C2COCC=C12 (stereo not drawn) 0.31%
CCOC(=O)c1c(C)[nH]c(C(=O)OCC(=O)Nc2cccnc2Cl)c1C -0.74%
O=C(CN1/C(=C(/O)c2ccccc2)C(=O)c2ccccc2S1(=O)=O)c1ccccc1 -0.58%
Cc1ccc(C(=O)CN2/C(=C(\O)c3ccccc3)C(=O)c3ccccc3S2(=O)=O)c(C)c1 2.58%
COc1cccc(-c2nnc3sc(-c4ccco4)nn23)c1 5.27%
c1coc(-c2nn3c(-c4ccco4)nnc3s2)c1 24.5%
CCOc1ccccc1NC(=O)CSc1n[nH]c(=O)n1-c1ccccc1 -11.6%
CCOC(=O)Nc1ccc2c(c1)OCO2 -0.36%
COC(=O)CNc1ccc2c(c1)OCO2 26.3%
Cn1c(CNC(=O)CNC(=O)c2cccc(F)c2)cc(=O)n(C)c1=O 1.22%
O=C1CC(N2CCSCC2)C(=O)N1c1cccc(Cl)c1 (stereo not drawn) 2.84%
COc1ccc(/C=C2/C(=N)N3N=C(CC(=O)N4CCCC4)SC3=NC2=O)cc1 -6.36%
N=C1/C(=C/c2ccco2)C(=O)N=C2SC(CC(=O)N3CCCC3)=NN12 22.9%
COc1ccc(CNC(=O)COC(=O)c2[nH]c(C)c(C(C)=O)c2C)cc1OC 7.14%
CN(c1ccc(OCC(=O)NC2CCC(O)CC2)cc1)S(=O)(=O)c1ccc(Cl)cc1 (stereo not drawn) -2.71%
O=c1cc(-c2ccccc2Cl)oc2cc(O)cc(O)c12 -0.34%
O=c1cc(-c2ccccc2F)oc2ccccc12 17.5%
O=c1[nH]c(=O)n(Cc2ccccc2)c2nc(-c3cccs3)n(CCO)c12 0.78%
Cc1ccc(S(=O)(=O)Cn2nnnc2C(CC(C)C)N2CCN(c3ccccc3)CC2)cc1 (stereo not drawn) -7.24%
Cc1ccc(S(=O)(=O)Cn2nnnc2C(CC(C)C)N2CCN(C(=O)c3ccco3)CC2)cc1 (stereo not drawn) 28%
Cc1ccc2cccc(Oc3ncnc4scc(-c5ccccc5)c34)c2n1 -1.8%
COC(=O)CSc1ncnc2scc(-c3ccccc3)c12 13.7%
COc1ccc(C2CC(=O)c3ccccc3O2)cc1 (stereo not drawn) 18.3%
COc1cc(C)cc2c1OC(c1ccccc1)CC2=O (stereo not drawn) -0.37%
O=c1c2cn[nH]c2[nH]c(=S)n1-c1ccccc1F -1.23%
CCC(C)NCCCOc1c(C)cc(C)cc1Br (stereo not drawn) -1.93%
COCC(=O)N(CCc1ccc(OC)cc1)Cc1nc2ccccc2c(=O)[nH]1 0.5%
CCC(CC)C(=O)N(CCc1ccc(OC)cc1)Cc1nc2ccccc2c(=O)[nH]1 -1.67%
O=C(CNC(=O)c1cccc(Cl)c1)NCC(c1cccs1)N1CCOCC1 (stereo not drawn) -8.67%
Cc1nnc2ccc(-c3cccc(NS(C)(=O)=O)c3)nn12 30.9%
CCCn1c(SC/C(O)=C(\C#N)c2nc3ccccc3[nH]2)n[nH]c1=O 8.52%
Cc1cc(C)n2c(SCC(O)=C(C#N)c3nc4ccccc4[nH]3)nnc2n1 -1.4%
O=C(Nc1ccccn1)C1CCN(S(=O)(=O)c2cccs2)CC1 -2.3%
O=C(Nc1ccc(Cl)cn1)C1CCN(S(=O)(=O)c2cccs2)CC1 2.8%
Cc1ccc(S(=O)(=O)NCC(=O)OC(C(=O)c2ccccc2)c2ccccc2)cc1 (stereo not drawn) 17.9%
CCCCN1C(=O)C(CC(=O)NCc2ccco2)CC(C(=O)N(CC)CC)=C1C (stereo not drawn) -1.7%
Cn1cc(C(=O)N/N=C/c2ccc(Br)c([N+](=O)[O-])c2)c2ccccc21 -0.7%
NC(=O)COC(=O)CNC(=O)c1ccc(Cl)cc1 -2.39%
Cc1cccc(C(=O)Nc2sc3c(c2C#N)CCCCC3)c1 -5.88%
Cc1ccc(C(=O)Nc2sc3c(c2C#N)CCCCC3)cc1C -3.7%
CC(C)(C)c1ccc(OCCC(=O)OCC(=O)Nc2ccc(N3CCOCC3)cc2)cc1 -3.5%
O=C(O)c1cc(S(=O)(=O)O)ccc1O 9.92%
O=P(c1ccccc1)(c1ccccc1)c1cc(S(=O)(=O)O)ccc1O 26.4%
O=Nc1c(O)ccc2cc(S(=O)(=O)O)ccc12 24.3%
Nc1cc(S(=O)(=O)O)cc2ccc(S(=O)(=O)O)cc12 0.1%
COc1ccc(C)cc1-n1c(C)cc(C=O)c1C -0.15%
c1ccc(Cn2ncc3ccccc32)cc1 23.7%
Cc1cc([N+](=O)[O-])nn1CC(=O)N/N=C/c1ccccc1Br -3.16%
Cc1cc(NS(=O)(=O)c2ccc(NC(=O)Cc3cccs3)cc2)no1 -3.09%
Cc1cc(NC(=O)CCCC(=O)NCc2cccs2)no1 10.9%
Cc1ccnc(NS(=O)(=O)c2ccc(NC(=O)Cc3ccccc3)cc2)n1 4.16%
COC(=O)c1ccc(C(=O)OC)c(NC(=O)CCC(=O)O)c1 17.1%
Cc1nc2ccc(NC(=O)Cc3ccsc3)cc2s1 -2.69%
O=C(Cc1cccs1)Nc1ccc(S(=O)(=O)Nc2ncccn2)cc1 26.2%
Cc1nc2ccc(NC(=O)Cc3ccccc3F)cc2s1 13.4%
COC(=O)c1cc(OC)c(OC)cc1NC(=O)Cc1cccs1 10.3%
COc1ccc(OC)c(-c2nc(C(N)=O)c3[nH]c(=O)n(-c4ccc(F)cc4)c3n2)c1 -0.73%
NNC(=O)c1nc(-c2cccc(-n3cccc3)c2)no1 2.13%
CC(=O)Nc1ccc(C(=O)COC(=O)CCc2ccccc2)c(F)c1 -7.82%
FC(F)(F)c1cnc(-n2cc[nH]c2=S)c(Cl)c1 -3.85%
CCCCN=C1NC(=O)C(CC(=O)NCCc2ccc(OC)cc2)S1 (stereo not drawn) 21.5%
CCOc1ncccc1C(=O)NCCN1C(=O)S/C(=C/c2cccs2)C1=O 17.3%
Cc1nc(Nc2ccccc2)c2oc3ccc(Cl)cc3c2n1 -10.6%
Cc1ccc(NC(=O)c2cc(-c3ccc(C)o3)nc3ccccc23)cc1 20.7%
Cc1ccc(-c2cc(C(=O)Nc3ccccc3C)c3ccccc3n2)o1 0.87%
CCc1c(C(=O)OC)nnc2cc(C)nn12 -2.39%
COc1ccc(SCC(=O)Nc2ccc(N3CCN(C)CC3)c(F)c2)cc1 -1.67%
CC(=O)c1c(C)[nH]c(C(=O)OCC(=O)NCC(C)C)c1C -6.38%
CNC(=O)COC(=O)c1[nH]c(C)c(C(C)=O)c1C 1.68%
CCOC(=O)c1c(C)[nH]c(C(=O)OCC(=O)N2CCN(S(=O)(=O)c3ccc(C)cc3C)CC2)c1C -6.76%
Cc1[nH]ccc(=O)c1Oc1ncc(C(F)(F)F)cc1Cl -2.35%
Cc1ccc(-c2nn(Cc3ccccc3)cc2/C=C/C(=O)O)cc1C -3.26%
COc1ccc(OC)c(C(c2nnnn2C2CCCC2)N2CCN(c3ccccc3F)CC2)c1 (stereo not drawn) -6.38% and 2.54%
COc1ccc(C)cc1NC(=O)C(C)N(c1ccc(C)cc1)S(C)(=O)=O (stereo not drawn) -0.78%
CCC(CC)C(=O)N1CC(=O)Nc2ccc(F)cc2C1c1ccccc1 (stereo not drawn) -0.74%
CC(/C=C1\SC(=S)N(CC(=O)N2CCN(c3ccccc3)CC2)C1=O)=C\c1ccccc1 25.6%
COc1cccc(/C=C2\SC(=S)N(c3cccnc3)C2=O)c1OC -3.12%
O=C(O)CN1C(=O)/C(=C\C(Br)=C\c2ccccc2)SC1=S 8.8%
COc1ccc(CCN2C(=O)/C(=C\c3ccco3)SC2=S)cc1OC 0.31%
COc1cc(/C=C2\SC(=N)N(c3ccc4c(c3)OCO4)C2=O)cc(OC)c1O 2.68%
Cc1ccc(N2C(=O)/C(=C/c3ccco3)SC2=S)cc1 -7.25%
O=C1/C(=C\c2ccc(O)cc2)SC(=S)N1c1cccnc1 1.44%
N=C1S/C(=C\c2cccc3ccccc23)C(=O)N1c1ccc(F)cc1 -3.83%
C[C@H](O)[C@@H]1C(=O)N2CCc3ccc(N4CCOCC4)cc3[C@@H]2C[C@@H]1N(C)S(=O)(=O)c1ccccc1 -8.52%
